Here are results for 65 sequences from the supplement of paper PMC10338343.

For assay [1], the system named is MILI (PIWIL2) piRISC loaded with L1MC piRNA (26 nt). Nature of the assay: pre-steady-state target cleavage rate (min^-1); guide: L1MC piRNA 5'p-UAACUAAAUACUAUGCAAGCUGUAGG; higher = faster piRNA-guided slicing of the target. The method in brief: (§1)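 The pre-steady-state cleavage rate was derived from a burst-and-steady-state fit of Cleave-'n-Seq data. For these assays, 1 nM active affinity-purified piRISC loaded with a single synthetic guide was mixed with […] a transcribed, DNA-blocked target RNA library in HEPES–potassium acetate buffer at 33 °C, with or without 500 nM GTSF1 partner protein, for 0–8 or 0–960 min. Sequencing counts of uncleaved targets were normalised to depth and to weakly complementary targets, and k3 was capped at 0.0001 min^-1 after three trials were pooled.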

The test system of assay [2] is EfPiwi piRISC loaded with L1MC piRNA (26 nt). Description: pre-steady-state target cleavage rate (min^-1); auxiliary factor: 500 nM Ephydatia muelleri Gtsf1; guide: L1MC piRNA 5'p-UAACUAAAUACUAUGCAAGCUGUAGG; MIWI and MILI are mouse PIWI proteins and EfPiwi is from a freshwater sponge; tags in brackets are library labels; higher = faster piRNA-guided slicing of the target. In short, it runs like this: as §1
[3] abbreviates: auxiliary factor: 500 nM mouse GTSF1.
[4] abbreviates: auxiliary factor: none (no GTSF1).

± gives the standard deviation.

For the sequence UCCUGGAUGUGCUUGCAUAGUAUUUAGCUUA, the “pre-steady-state target cleavage rate” value in assay [1] (setting [3]) was found to be 0.113 ± 0.028; in assay [2] it was 0.00517 ± 0.003.
On the same counts, the results for UCCUCCUACAGCUUGCAAAGAAUUUAGUUA are 0.0165 ± 0.0051 and 0.0033 ± 0.0027.
On the same counts, the results for UCCUCCUACAGCUUGCAUAGUAAUUAGUAA are 0.141 ± 0.021 and 0.0063 ± 0.0029.
For UCCUGGUACAGCUUGCAUAGUAUUUACAUA, in that order: 0.0411 ± 0.014 and 0.0038 ± 0.0029.
For UCCUCCUACAGCUUGCAUAGUAUAUACAAA, the “pre-steady-state target cleavage rate” value in assay [1] (setting [3]) turned out to be 0.0968 ± 0.025; in assay [2] it was 0.00313 ± 0.003.
On the same counts, the results for UCCUCCUACAGCUUGCUUAGUAUUUACAAA are 0.0922 ± 0.021 and 0.00329 ± 0.003.
Regarding UCCUCCUACAGCUUGCAUAGUAUUAUCUUA, the “pre-steady-state target cleavage rate” value is 0.105 ± 0.025 in assay [1] (setting [3]) and 0.00351 ± 0.0027 in assay [2].
For UCCUGGUUGAGCUUGCAUAGUAUUUUCAAA, in that order: 0.0103 ± 0.006 and 0.00218 ± 0.0021.
On the same counts, the results for UCCUGGAUCAGCUUGCAUAGUAUUUGUUA are 0.145 ± 0.023 and 0.00326 ± 0.0029.
For UCCUGGAUGAGCUUGCUUAGUAUUAAGUUA, in that order: 0.128 ± 0.021 and 0.00314 ± 0.0031.
Consider UCCUGCUACAGCUUGCAUAGUAUUAACAAA, for which the entries for the “pre-steady-state target cleavage rate” value in assay [1] (setting [3]) and in assay [2] were 0.0401 ± 0.011 and 0.00321 ± 0.0023, respectively.
For UCCUGGAACACCUUGCAUAGUAUUUAGAUA, in that order: 0.183 ± 0.043 and 0.0026 ± 0.0026.
On the same counts, the results for UCCUGGAUCAGCUUGCAUAGUAUAUAGAUA are 0.0407 ± 0.013 and 0.00301 ± 0.0023.
For UCCUGCUACAGCUUGCAUAUGUAUUUAGUUA, in that order: 0.0123 ± 0.0069 and 0.00294 ± 0.0023.
Consider UCCUGGAACAGCUUGCAUAGUAUUAAGUAA, for which the “pre-steady-state target cleavage rate” value in assay [1] (setting [3]) is 0.0909 ± 0.024; in assay [2], 0.00572 ± 0.0023.
For UCCUCCUACAGCUUGCAUAGUAUUUUGUAA, in that order: 0.092 ± 0.019 and 0.0056 ± 0.003.
As for UCCUGGUACAGCUUGCAUAGUAAUAAGUUA, the “pre-steady-state target cleavage rate” value was 0.204 ± 0.033 in assay [1] (setting [3]) and 0.00546 ± 0.0031 in assay [2].
On the same counts, the results for UCCUGGAUGUGCUUGCAUAGUAUUUACAAA are 0.00913 ± 0.0046 and 0.00369 ± 0.0033.
For UCCUCCUUGAGCUUGCAUAGUAUUUACAAA, the entries for the “pre-steady-state target cleavage rate” value in assay [1] (setting [3]) and in assay [2] were 0.0856 ± 0.023 and 0.00316 ± 0.0022, respectively.
For UCCUCCUACACCUUGCAUAGAAUUUAGUUA, in that order: 0.0594 ± 0.019 and 0.0018 ± 0.0016.
For UCCUGGAACAGCUUGCAUAGUAUUUAGAUA, in that order: 0.137 ± 0.025 and 0.00437 ± 0.0016.
For UCCUCCUACAGGUUGCAUAGUAUUUAGAAA, in that order: 0.12 ± 0.023 and 0.00461 ± 0.0014.
Take UCCUGGAUGUGCUUGCAUAUUAUUUAGUUA: the “pre-steady-state target cleavage rate” value in assay [1] (setting [3]) worked out at 0.0346 ± 0.0073; in assay [2], 0.00647 ± 0.0022.
For UCCUCCUUCAGCUUGCAUAGAAUUUAGUUA, in that order: 0.0772 ± 0.016 and 0.00469 ± 0.0021.
Turning to UCCUGGAUCAGCUUGCCAUAGUAUUUAGUUA, the “pre-steady-state target cleavage rate” value stood at 0.0992 ± 0.014 in assay [1] (setting [3]) and 0.00658 ± 0.0025 in assay [2].
On the same counts, the results for UCCUGGAUCAGCUUGCAUAGUAUUUACAUA are 0.0335 ± 0.0081 and 0.00271 ± 0.0021.
Consider UCCUGCUACAGCUUGCAUAGUAUUUAGUAUA, for which the “pre-steady-state target cleavage rate” value came out at 0.292 ± 0.044 in assay [1] (setting [3]) and 0.00675 ± 0.0019 in assay [2].
On the same counts, the results for UCCUGCUACAGCUAGCAUAGUAUUUAGAUA are 0.151 ± 0.028 and 0.00409 ± 0.0015.
For UCCUGGAUCAGCUUGCUAUAGUAUUUAGUUA, in that order: 0.0101 ± 0.0052 and 0.00528 ± 0.0019.
On the same counts, the results for UCCUGGUACACCUUGCAUAGUAUUAAGUUA are 0.218 ± 0.066 and 0.00356 ± 0.0032.
UCCUGGUACAGCUUGCAUUGUAAUUAGUUA: the “pre-steady-state target cleavage rate” value in assay [1] (setting [3]) was 0.0918 ± 0.016; in assay [2] it was 0.00313 ± 0.0023.
For UCCUGGAACAGCUUGCAUAGAAUUUAGAUA, in that order: 0.0527 ± 0.018 and 0.00187 ± 0.0015.
On the same counts, the results for UCCUGGAACAGCUUGCAUAGUAUUUAAUUA are 0.102 ± 0.021 and 0.00345 ± 0.0024.
Turning to UCCUGGAUGUCGAAGGAAAGUAUUUAGUUA, the “pre-steady-state target cleavage rate” value in assay [1] (setting [4]) and in assay [2] was less than 0.0001 each time.
Regarding UCCUGGAACAGCUUGCAUAGUAUAUAGUAA, the results for the “pre-steady-state target cleavage rate” value in assay [1] (setting [3]) and in assay [2] were 0.124 ± 0.022 and 0.00251 ± 0.0017, respectively.
For UCCUCCUACAGCUUGCAUAGUUUUUACUUA, in that order: 0.036 ± 0.0086 and 0.00304 ± 0.0026.
For UCCUGGAUGAGCUAGCAUAGUAUUUAGAUA, in that order: 0.168 ± 0.028 and 0.00406 ± 0.002.
On to UCCUGCUACAGCUUGCAUACUAAUUAGUUA, for which the results for the “pre-steady-state target cleavage rate” value in assay [1] (setting [3]) and in assay [2] were 0.0334 ± 0.0091 and 0.00252 ± 0.0014, respectively.
Take UCCUGCUACAGCUUGCAAAGUAUAUAGUUA: the “pre-steady-state target cleavage rate” value in assay [1] (setting [3]) stood at 0.0886 ± 0.016; in assay [2] it was 0.00379 ± 0.0026.
With UCCUGCUACAGCUUGCAUACAAUUUAGUUA, the “pre-steady-state target cleavage rate” value in assay [1] (setting [4]) stood at 0.00287 ± 0.0025; in assay [2], 0.00307 ± 0.0028.
With UCCUGGAACAGCUUGCAUAGUAUUUACAUA, the “pre-steady-state target cleavage rate” value in assay [1] (setting [3]) was found to be 0.0382 ± 0.014; in assay [2], 0.00316 ± 0.0025.
On the same counts, the results for UCCUCCUACUGCUUGCAUAGUAUUUAGAUA are 0.085 ± 0.015 and 0.0056 ± 0.0026.
For UCCUCCUACAGCUUGCAUAGUAUAUACUUA, in that order: 0.0976 ± 0.028 and 0.00304 ± 0.0025.
For UCCUCCUACAGCUUGCAUAGUAAAUACAAA, in that order: 0.0608 ± 0.018 and 0.00363 ± 0.003.
For the sequence UCCUGCUACUGCUUGCAUAGUAUUUAGUAA, the “pre-steady-state target cleavage rate” value is 0.146 ± 0.034 in assay [1] (setting [3]) and 0.00464 ± 0.0016 in assay [2].
For UCCUGCUACAGCUUGCCAUAGUAUUUAGUUA, in that order: 0.128 ± 0.015 and 0.00382 ± 0.0023.
On the same counts, the results for UCCUCCUACAGCUUGCAAUCUAUUUAGUUA are 0.0266 ± 0.0058 and 0.00376 ± 0.0036.
On the same counts, the results for UCCUCCUACACCUUGCAUAGUAUUUUGUUA are 0.101 ± 0.026 and 0.00451 ± 0.0027.
For the sequence UCCUCCUACAGCUUGCAUAGUUAUUAGUAA, the “pre-steady-state target cleavage rate” value worked out at 0.031 ± 0.011 in assay [1] (setting [3]) and 0.00524 ± 0.0028 in assay [2].
For UCCUCCUACUCCUUGCAUAGUAUUUAGAAA, the entries for the “pre-steady-state target cleavage rate” value in assay [1] (setting [3]) and in assay [2] were 0.0907 ± 0.021 and 0.00457 ± 0.0022, respectively.
For UCCUGCUUCAGCUUGCAUAGUAUUUUCAAA, in that order: 0.0882 ± 0.022 and 0.00362 ± 0.0023.
On the same counts, the results for UCCUCCUACAGCUAGCAUAGUAUUUACAAA are 0.0849 ± 0.018 and 0.00397 ± 0.0031.
On the same counts, the results for UCCUGGAUGUCCUUGCAUAGUAUUUAGGUUA are 0.0768 ± 0.019 and 0.00393 ± 0.0033.
Regarding UCCUGCUAGAGCUUGCAUAGUAUUUAGUAA, the results for the “pre-steady-state target cleavage rate” value in assay [1] (setting [3]) and in assay [2] were 0.161 ± 0.023 and 0.00419 ± 0.0014, respectively.
For UCCUCCUACAGCAUGCAUAGUAUUUAGAUA, in that order: 0.176 ± 0.027 and 0.00452 ± 0.0019.
On the same counts, the results for UCCUGCUACAGCUUGCAUAGUAUGUUAGUUA are 0.164 ± 0.036 and 0.00247 ± 0.002.
For UCCUGGAACAGCUUGCAUAGUAUAUUGUUA, in that order: 0.153 ± 0.029 and 0.00533 ± 0.0022.
For UCCUGCUACAGCUUGCAAAGUUUUUAGUUA, the figures for the “pre-steady-state target cleavage rate” value in assay [1] (setting [3]) and in assay [2] were 0.0201 ± 0.0069 and 0.00207 ± 0.002, respectively.
For UCCUCCUACAGCUUGCAUAGUAUUUUCAUA, in that order: 0.091 ± 0.02 and 0.00665 ± 0.0037.
For UCCUGGAUCAGCUUGCAUAGAAUUUAGAUA, in that order: 0.0147 ± 0.0059 and 0.0036 ± 0.0019.
As for UCCUGGAAGAGCUUCCAUAGUAUUUAGUUA, the “pre-steady-state target cleavage rate” value in assay [1] (setting [3]) was 0.297 ± 0.085; in assay [2], 0.00329 ± 0.0011.
For UCCUGGAACAGCUUGCAUACUAUUAAGUUA, in that order: 0.0333 ± 0.012 and 0.00246 ± 0.0024.
On the same counts, the results for UCCUGGUACAGCUUGCAUAGUAUUUAGAAA are 0.162 ± 0.03 and 0.00435 ± 0.0017.
As to UCCUGCUACAGCUUGCAUAGAAUUUAGUAA, the “pre-steady-state target cleavage rate” value stood at 0.237 ± 0.062 in assay [1] (setting [3]) and 0.00358 ± 0.0016 in assay [2].
On the same counts, the results for UCCUGGAUGAGCUUCCAUAGUAUUUAGUUA are 0.0222 ± 0.011 and 0.00346 ± 0.0018.
